Only some compounds are listed: those with a hit (about 21% of all), similar ones and a draw of the others.
NS1 inh: inhibitors of influenza NS1 protein function. 270,000 compounds, 0.4% hits. AID 2326. Potency, µM (titrated, usually from 46.1 µM); calls by dose curve; further: actives are rising curves; nearly all actives have a fitted effect of over 50% in size
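S. cerevisiae expressing influenza A NS1, grown in glucose, washed, then diluted 1:100 into pH 6.0 -URA galactose medium with 23 nl compound. Growth recovery read as OD600; NS1-free strain serves as control.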
FBPA Giardia inh: blocks Giardia fructose-bisphosphate aldolase activity; A8B2U2; purified Giardia FBPA; Potency, µM (doses to about 59.6 µM), usual class: inhibitors; 290,000 compounds, 0.71% hits; further: nearly all actives have a fitted effect of over 55% in size
Target sequence (A8B2U2 whole entry, looked up): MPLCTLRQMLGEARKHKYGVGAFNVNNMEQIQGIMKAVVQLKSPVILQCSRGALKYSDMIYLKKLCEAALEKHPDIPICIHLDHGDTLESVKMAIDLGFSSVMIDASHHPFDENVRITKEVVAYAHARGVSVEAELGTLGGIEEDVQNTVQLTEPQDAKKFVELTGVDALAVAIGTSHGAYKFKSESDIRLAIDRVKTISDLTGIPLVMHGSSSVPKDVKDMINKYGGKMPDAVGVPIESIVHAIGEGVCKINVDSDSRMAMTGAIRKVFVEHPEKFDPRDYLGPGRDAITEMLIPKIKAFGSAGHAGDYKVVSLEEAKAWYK
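40 nM FBPA preincubated 10 min at RT with compound (up to 57.5 uM final), then substrate plus GAPDH/TPI/NAD/arsenate coupling and diaphorase/resazurin added. Fluorescence read after 20 min at RT, 525/598 nm.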
Shiga toxin inh: blocks Shiga toxin action in Vero cells; AID 2315; inhibition, % at 38.7 µM; 290,000 compounds, 9.2% hits; Vero cells, Shiga toxin protein synthesis inhibition reporter; in the data active means inhibition mostly above about 28%, no sharp cut-off; inactive means mostly below about 43%
Pf growth 48h: P. falciparum growth inhibition at 48 hours (one generation); P. falciparum luciferase growth in erythrocytes, 48 h; Potency, µM (top dose mostly 28.7 µM), most hits filed as inhibitors; 310,000 compounds, 5.9% hits; AID 504832
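Luciferase-expressing parasites in RBCs, 2% Hct / 0.1% parasitemia final; RPMI 1640 + 0.5% Albumax; 37 C, 5% CO2, one generation; luminescence read-out, lower signal = inhibition.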
CHX counter: counter-screen hit for Shiga toxin inhibitors, cycloheximide; max response, %; cell reporter, cycloheximide protein synthesis inhibition counterscreen; 300,000 compounds, 12% hits; in the data active means max response mostly above about 13%, no sharp cut-off; inactive means mostly below about 14%; further: read at 38.3 µM for the half of the compounds with a filed dose
Pf growth 96h: inhibits malaria parasite growth, 96 h | P. falciparum luciferase reporter growth, 96 h | Potency, µM (titrated, usually from 28.7 µM), actives largely listed as inhibitors | 320,000 compounds, 6.9% hits | AID 504834
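Cell-based qHTS: luciferase-tagged P. falciparum in erythrocytes (2% hematocrit, 0.05% parasitemia final) incubated with compounds for 96 hours, 37 C, 5% CO2; luciferase detection reagent then added and luminescence measured.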
A number is an active result; n = inactive; u = inconclusive; x = no result shown; [ ] = dose if it differs, or a comment. Unless noted, the call rests on the fitted dose curve; in most records, active means well fitted curve in the direction sought with a large enough effect; inconclusive means small, poorly fitted or top-dose-only effect, or another doubt; inactive means no such curve, though single readings can be large; an effect the other way counts as inactive or inconclusive.

SMILES	NS1 inh	FBPA Giardia inh	Shiga toxin inh	Pf growth 48h	CHX counter	Pf growth 96h
CCc1ccc(C2=NN(C(=O)CCC(=O)O)C(c3cccs3)C2)cc1 (stereo not given)	n	n	n	n	n	n
Cc1ccnc(NC(=O)Nc2ccc3c(c2)OCO3)c1	x	n	74.3	n	26.7	n
Cc1ccc(NC(=O)N(Cc2cccnc2)Cc2ccco2)cc1C	n	n	n	u	n	u
CC(Nc1[nH]c(=O)n(C)c(=O)c1N=O)c1ccccc1 (stereo not given)	x	n	n	n	n	n
COc1cc(SC)ccc1C(=O)NCCc1c[nH]c2ccccc12	n	n	n	n	27	n
CCS(=O)(=O)N1Cc2ccccc2CC1C(=O)Nc1ccc(OC)cc1 (stereo not given)	x	n	n	n	35.2	n[5.75 µM]
N#C/C(=C\c1ccc(OCc2ccccc2)cc1)C(N)=O	x	n	90	n	24	n
COC(=O)NC(/C(C(=O)OC)=C(\C)NCc1ccccc1)c1cccc(C)c1 (stereo not given)	x	n[12.9 µM]	x	x	x	x
CC(=O)c1cccc(OCc2cc(C(=O)N3C[C@H]4CC[C@H]3C4)no2)c1	n	x	82	n	50	u
COc1ccc(NC(=O)c2ccccc2O)c(OC)c1	n	n	88	x	51	u
CC(C(=O)NCc1ccco1)n1cc(C(=O)c2ccco2)c2ccccc21 (stereo not given)	n	n	n	u	14.9	n
CCN(Cc1ccncc1)Cc1cn(C)nc1-c1ccc(Oc2ccccc2)cc1	n	n	n	u	n	n
CCOc1ccc(NC(=O)c2cnsn2)cc1	n	n	55	n	30	x
COc1ccc(OC)c(NC(=O)CCn2ccnc2)c1	n	n	n	n	n	u
Cc1ccc(CSc2nnc(-c3ccccn3)n2N)cc1	n	n	107	n	23	n
CCc1nnc(NC(=O)c2ccc(S(=O)(=O)N3CCCCCC3)cc2)s1	n	n	n	n	n	x
Cn1cnc([N+](=O)[O-])c1Sc1nc(N)nc2c1ncn2[C@H]1C[C@H](O)[C@@H](CO)O1	n	x	x	x	x	x
CC(C)(C)C1CCC(OC(=O)C[N+]2(C)CCCC2)CC1 (stereo not given)	x	n	n	u	n	n
COc1cc(-c2cc(C(=O)Nc3ccc(N4CCOCC4)cc3)c3ccccc3n2)cc(OC)c1OC	n	n	n	10µM	n	5.9µM
CCCS(=O)(=O)Nc1ccc(N2CCCCC2)c(S(=O)(=O)Nc2ccccc2OC)c1	x	x	x	10µM	x	13µM
O=C(O)c1ccc(COc2ccc3c4c(c(=O)oc3c2)CCC4)o1	n	n	n	u	n	u
CNC(=S)N(Cc1ccc(OC)cc1)C1CC(=O)N(c2ccc(Cl)cc2)C1=O (stereo not given)	n	n	n	u	n	0.93µM
CCOc1ccc(N(CC(=O)NN=C2CCN(C)CC2)S(=O)(=O)c2ccc(Br)cc2)cc1	u	x	n	n	n	14.7µM
Cc1cc(/C=N/Nc2nc(N)ncc2[N+](=O)[O-])c(C)n1-c1ccccc1F	n	n	n	n	n	n
Cc1ccc(NC(=S)NC(=O)c2sc3ccccc3c2Cl)c(C(=O)O)c1	n	n	n	n	n	n
SMILES	NS1 inh	FBPA Giardia inh	Shiga toxin inh	Pf growth 48h	CHX counter	Pf growth 96h
CCc1nnc(NC(=O)COc2ccccc2[N+](=O)[O-])s1	n	n	n	n	10	n
CCC(=O)NCCc1c[nH]c2ccccc12	n	n	n	n	n	n
O=[N+]([O-])c1cc([N+](=O)[O-])c(Oc2cc(F)ccc2F)cc1NN1CCCCC1	n	n	n	u	n	u
Cc1nnc(SCC(=O)N2CCCc3ccccc32)[nH]c1=O	n	n	n	x	23.1	n
O=C(COC(=O)/C=C/c1cccc(Br)c1)NC1CCCCCC1	x	x	x	n	x	n
CC(N)=NCCCC[C@@H](N)C(=O)O	n	n	x	x	x	x
Cc1onc(-c2c(Cl)cccc2Cl)c1C(=O)Nc1nccs1	n	n	n	n	n	n
OC(c1ccc(Cl)cc1)C(O)c1nc2ccccc2[nH]1 (stereo not given)	n	n	n	n	n	x
O=C(NC(=S)Nc1ccc2[nH]c(=O)[nH]c2c1)c1ccccc1F	n	x	n	n	n	n
O=C(Nc1ccc(Cl)cc1Cl)c1ccc(Br)o1	n	n	78	n	44	u
COc1ccc(-c2cc(C(=O)OCC(=O)c3cccc([N+](=O)[O-])c3)c3cc(C)ccc3n2)cc1	n	n	n	n	n	n
Cc1ccc(-c2nnc(SCC(=O)Nc3ccc4c(c3)OCCO4)n2N)cc1	n	n	n	n	n	10µM

Screens: PubChem BioAssay, National Center for Advancing Translational Sciences (NCATS)
